# Measurements: PubChem BioAssay AID651678 (Sanford-Burnham Center for Chemical Genomics, 2012)
# Some of the results follow. Activity calls are given as the source filed them. No stated cut-off is given here; in the data, active means inhibition mostly above about 35% (no sharp cut-off); inactive means mostly below about 32%.
# Target: Sentrin-specific protease 1 (Homo sapiens) (UniProt Q9P0U3)
# Assay: retest of SENP1 SUMO protease blockers – biochemical, FRET endpoint, single concentration, confirmation (AID 651678);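 further: 0% = enzyme with DMSO and 100% = no enzyme control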
# Settings: recombinant SENP1, CyPet-SUMO1-YPet FRET cleavage; at 10 µM; active compounds read high
# Sentrin-specific protease 1 (Homo sapiens), sequence (Q9P0U3 419-644 limits assumed): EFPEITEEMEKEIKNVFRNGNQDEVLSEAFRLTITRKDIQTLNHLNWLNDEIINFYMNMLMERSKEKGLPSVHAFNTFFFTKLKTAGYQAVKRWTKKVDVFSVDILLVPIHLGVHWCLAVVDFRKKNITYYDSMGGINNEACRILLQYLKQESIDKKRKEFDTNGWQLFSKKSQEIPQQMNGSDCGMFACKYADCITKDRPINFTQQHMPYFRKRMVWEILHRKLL
structure (smiles),measurement,value
COc1ccccc1N=Nc1c(O)[nH]c(=S)[nH]c1=O,inhibition,52% (active)
